Source: PubChem BioAssay (NCATS)
Records with an inconclusive call do not appear. Entries that show only a call come without a potency. Active and inactive are the calls of the source. Calls come from the whole dose curve; as a rule, active = well fitted activation curve with a large enough effect; inconclusive = small, poorly fitted or top-dose-only effect; inactive = flat fitted curve, though single readings scatter.

Experiment: qHTS for Activators of Parkin Expression: LOPAC Validation Assay (NLuc Reporter) (AID 720572)
Settings: Parkin promoter NanoLuc reporter cells, luminescence; series mostly up to 46.1 µM
Source text: Parkin is an E3 ubiquitin ligase localized in the cytosol of cells expressed in many tissues, including brain, skeletal muscle, heart and liver tissues. One hour after stress induction by mitochondrial uncouplers (which mimic mitochondria damage by decreasing the mitochondrial inner membrane electrochemical gradient that is used to produce ATP), Parkin translocates from the cytosol to mitochondria in many cultured cell types, including neurons and HeLa cells. Administration of other mitochondrial poisons, such as Paraquat and azide in cells lacking mitochondrial DNA (mtDNA), induces Parkin translocation to mitochondria. […] It was proposed that Parkin (together with Pink1) mediates a mitochondrial quality control pathway to maintain organelle population fidelity by removing damaged mitochondria. Understanding the normal physiologic role of Parkin (and Pink1) may uncover novel treatment strategies for sporadic Parkinson's disease patients with mutation in these genes.
A cell based qHTS in 1536 well format was developed assess modulation of Parkin expression using a neuronal cell line that stably expresses a stably expresses a luminescent coincidence reporter (FLuc and NLuc reporters) behind the Parkin promoter. The LOPAC library is used to validate the assay for quantitative high-throughput screening. The data herein reports the signal from the NLuc reporter. An increase in this signal = activation of Parkin expression. For this assay , a positive control normalized signal increase corresponding to a high quality qHTS curve class in both luminescent channels is the desired outcome for this assay.
NIH Chemical Genomics Center [NCGC]
NIH Molecular Libraries Probe Centers Network [MLPCN]
Assay Submitter (PI): Richard Youle, National Institute of Neurological Disorders and Strokes (NINDS), NIH
[1] Narendra, D., et al., Parkin is recruited selectively to impaired mitochondria and promotes their autophagy. J Cell Biol, 2008. 183(5): p.
[2] Suen, D.F., et al., Parkin overexpression selects against a deleterious mtDNA mutation in heteroplasmic cybrid cells. Proc Natl Acad Sci U S A, 2010. […] 11835-40.
[3] Cheng K, Inglese J. A coincedence reporter-gene system for high-throughput screening. Nat Methods. 2012: 9(10);937
Five microliters (1,500 cells/well) of the Parkin coincidence reporter cells were seeded to 1536 well assay plates (Greiner Catalog # 789173-F) and incubated at 37 C, 5% CO2 for 24 hours. Compounds (23 nL) were pinned using the Kalypsys robotic system equipped with 1536 pin head adaptor in 7-point dose response. The assay plates were incubated for additional 24 hr at 37 C, 5% CO2 followed by a volume reduction in each well to 2 uL using an automated plate washer/aspirator. Following the volume reduction,2 uL of FLuc detection reagent and plates were incubated for 10 minutes at room temperature. The FLuc luminescence signal was obtained using the PerkinElmer ViewLux plate imager and then 2 uL of NanoLuc detection reagent was added to the plates. After another 10 minute incubation, NanoLuc signal was obtained using the PerkinElmer ViewLux plate imager as before. Data from each channel was normalized to DMSO (neutral control) and the positive control compounds (100%).
Potency is the fitted concentration of half-maximal effect.

SMILES	Potency
COCCOC(=O)C1=C(C)NC(C)=C(C(=O)OC(C)C)C1c1cccc([N+](=O)[O-])c1 (stereo not given)	2060 nM (active)
Cc1nnc(SCC2=C(C(=O)O)N3C(=O)[C@@H](NC(=O)Cn4cnnn4)[C@H]3SC2)s1	inactive
c1cc(CN2CCCCC2)cc(OCCCNc2nc3ccccc3s2)c1	inactive
CCN(CC)CCNC(=O)c1ccc(NC(C)=O)cc1	inactive
CN/C(=C\[N+](=O)[O-])NCCSCc1ccc(CN(C)C)o1	inactive
CCCOc1ccccc1-c1nc2n[nH]nc2c(=O)[nH]1	inactive
CCOC(=O)C1=C(C)NC(C)=C(C(=O)OC)C1c1cccc([N+](=O)[O-])c1 (stereo not given)	1460 nM (active)
NC(=O)c1cn(Cc2c(F)cccc2F)nn1	inactive
Cc1nc2c([nH]1)c(=O)n(C)c(=O)n2Cc1ccco1	inactive
CN(C)C/C=C(/c1ccc(Br)cc1)c1cccnc1	inactive
C[N+](C)(C)CCOC(=O)CCC(=O)OCC[N+](C)(C)C	inactive
CCCNC(C)C(=O)Nc1ccccc1C (stereo not given)	inactive
O=C(CCCN1CCC(O)(c2cccc(C(F)(F)F)c2)CC1)c1ccc(F)cc1	inactive
CCCN1C[C@H](CSC)C[C@@H]2c3cccc4[nH]cc(c34)C[C@H]21	inactive
CN(C)CCOC(=O)COc1ccc(Cl)cc1	inactive
NC(=O)N1c2ccccc2C=Cc2ccccc21	inactive
COC(=O)C1=C(C)NC(C)=C(C(=O)OCCN(C)Cc2ccccc2)C1c1cccc([N+](=O)[O-])c1 (stereo not given)	16400 nM (active)
NC(Cc1ccc(Cl)cc1)C(=O)O (stereo not given)	inactive
NC(N)=NC(=O)Cc1c(Cl)cccc1Cl	inactive
CN(C)[C@@H]1C(=O)C(C(N)=O)=C(O)[C@@]2(O)C(=O)C3=C(O)c4c(O)ccc(Cl)c4[C@@H](O)[C@H]3C[C@@H]12	inactive

SMILES	Potency
CCN(Cc1ccncc1)C(=O)C(CO)c1ccccc1 (stereo not given)	inactive
CCCC(C(=O)OCCN(CC)CC)(c1ccccc1)c1ccccc1	inactive
CC(=O)Oc1cc(C(C)C)c(OCCN(C)C)cc1C	inactive
CNC1(C)C2CCC(C2)C1(C)C (stereo not given)	inactive
C[C@H](CS)C(=O)N1CCC[C@H]1C(=O)O	inactive
Cc1ccc(S(=O)(=O)NC(=O)NN2CCCCCC2)cc1	inactive
c1cnc(N2CCN(Cc3ccc4c(c3)OCO4)CC2)nc1	inactive
CC(C)(Oc1ccc(CCNC(=O)c2ccc(Cl)cc2)cc1)C(=O)O	inactive
CN=C(NC#N)NCCSCc1nc[nH]c1C	inactive
CCCCNc1ccc(C(=O)OCCN(C)C)cc1	inactive
NS(=O)(=O)c1cc2c(cc1Cl)NC(C1CC3C=CC1C3)NS2(=O)=O (stereo not given)	inactive
CC(C)COCC(CN(Cc1ccccc1)c1ccccc1)N1CCCC1 (stereo not given)	inactive
N[C@@H](COP(=O)(O)O)C(=O)O	inactive
COc1ccc([C@@H]2Sc3ccccc3N(CCN(C)C)C(=O)[C@@H]2OC(C)=O)cc1	inactive
CCN(CC)CC(=O)Nc1c(C)cccc1C	inactive
C[C@@H](O)[C@H]1C(=O)N2C(C(=O)O)=C(SCCN=CN)C[C@H]12	inactive
COc1cc(C(=O)OCCCN2CCCN(CCCOC(=O)c3cc(OC)c(OC)c(OC)c3)CC2)cc(OC)c1OC	inactive
CN(C)CC/C=C1\c2ccccc2COc2ccccc21	inactive
O=C(O)CN(CCN(CC(=O)O)CC(=O)O)CCN(CC(=O)O)CC(=O)O	inactive
O=C(O)CCCCCCCC(=O)O	inactive
